Measured values published in the OligoGym collection.

biological target: C6orf105; assay: pooled miR-30 sensor sort-seq; sequence = guide strand; conditions: shRNA
Also: reference of the scale not given here.

Row | Sequence | sensor-assay potency score (higher = more potent)
1 | TTCTTTTCAGCACATCATCCAG | -1.18
2 | TTAAGTATCACTCTCTGTCCCT | 0.33
3 | TTGCATGATTCAGCCACACGGG | -0.688
4 | TTGTAGAGAAAGAGGATCCAGA | -0.578
5 | TATATTTCCACCTTGCACCATT | -0.555
6 | TTAAATTTAAGTATCACTCTCT | 1.11
7 | TTCAGCACATCATCCAGGCAGG | -0.972
8 | TATCACTCTCTGTCCCTCCTAC | 0.281
9 | TAAGTATCACTCTCTGTCCCTC | -0.473
10 | TCTCCAAGTAGGTAGATGCTGG | -0.762
11 | TCTTTTCAGCACATCATCCAGG | -0.0678

biological target: C6orf118; assay: as above; conditions: shRNA

Row | Sequence | sensor-assay potency score (higher = more potent)
12 | TTGTATAGCTTCATGCTCTATG | 0.444
13 | TCTCAGATGATTCTGATCGTTC | -0.778
14 | TACACAGGGTCTTCACTCCTGG | -0.203
15 | TGAAATTCCAGTATGAACCAAA | -0.164
16 | TTAAGAACTAGTATTGTTGTAA | 0.558
17 | TTTTACTAGAGATTAAAGCTGA | 0.127
18 | TATGTTTCTCAGATGATTCTGA | 0.578
19 | TTCAGGTACCTGAACAGCGGGG | -1.06
20 | TTACACAGGGTCTTCACTCCTG | 0.491
21 | TAGAGGTAGACGTCCTCCCGGT | -0.61
22 | TTGCTTGGCGAGCACTTCCTTC | -1.21

biological target: C6orf145; assay: as above; conditions: shRNA

Row | Sequence | sensor-assay potency score (higher = more potent)
23 | TATTTGCTAAACAAAATCCATT | -1.51
24 | TCAATAACTATTGTTTCGGTAT | -0.234
25 | TTATCTAGTCGGCAATGCCTTC | -1.25
26 | TATGATCGTCTTCAGCAGCTTC | -1
27 | TGGATTACTAAACATCCCCTGC | -0.823
28 | ATTTTTTAACACCTGATCCAGA | -0.814
29 | TTACTAAACATCCCCTGCCTGT | -0.858
30 | TTGACTGGACTTTGAAAGCTGG | -0.406
31 | TATACTGTGGTCAATAACTATT | -1.52
32 | TTTACATTAGCAAATGTCGGTC | -0.665
33 | TCGTTAGTAGACACTGAGCAGA | -0.734

biological target: C6orf203; assay: as above; conditions: shRNA

Row | Sequence | sensor-assay potency score (higher = more potent)
34 | TATTTTAATAAAAATGTCCTAT | -0.604
35 | TTTGTAGAAAGCATCTTCCACT | -0.297
36 | TTCAGGACAACATCATACCGAA | -0.635
37 | TTTCACTTTCAGTCTTCTCTTC | 0.689
38 | TTAAACTTTTCCACCGCCGTAA | -0.414
39 | TAGTTTTTGACTACAGTAGGAT | -0.319
40 | TTACTTTTGAGTCTTACGGAAA | -1.38
